Among all 48,000 compounds or so, about 13,000 (27%) showed an effect of 50% or more. The list shows a part of the results.

For this assay, the system named is Wolbachia pipientis. Kind of assay: Anti-Wolbachia Cell-Based Screen. The assay is classed as functional. Details: scale not given: in the data most compounds retested in dose-response had high values. Particulars: 5 µM.
Consider `COc1cc(CN)c(OC)c2c1OCO2.Cl`, for which the “Percent Effect” value is on record as -2.392%.

For the molecule `CN(Cc1ccccn1)C(C(=O)O)c1ccc2c(c1)OCO2` (stereo not drawn), the “Percent Effect” value came out at 99.57%. The same measure for `CC(CO)(NC(=O)Nc1nnc(C2CC2)s1)C1CCCCC1` (stereo not drawn): -9.055%; for `CCCC(=O)N1CCC(C(=O)NCCN2CCC(C)CC2)CC1`: 2.916%; for `O=C(c1ccnnc1)N1C[C@H](Oc2cccnc2)[C@H]2OCCC[C@H]21`: -6.406%. The same measure for `NC(=O)C1(c2cnccn2)CCCN1Cc1cccc(Cl)c1` (stereo not drawn): 110.7%.

As to `COc1ncccc1CNc1cc(N2CCCC2CO)ncn1` (stereo not drawn), the “Percent Effect” value was 0.4879%. To `O=C(O)C(F)(F)F.O=C1COC2(COCCN(c3ccccn3)C2)CN1c1cccc(F)c1` (stereo not drawn) belongs -5.368%. To `NC(=O)C1(Cc2ccc(-c3ccccc3)cc2)CCCNC1` (stereo not drawn) belongs 155.7%; to `CC(C)CN1CC[C@@H]2[C@H](CC1)N(C(=O)c1ccccc1)CCS2(=O)=O.O=C(O)C(F)(F)F`, -7.451%.

`CCOc1ccc(CC(CNC(=O)c2ccoc2C)C(N)=O)cc1` (stereo not drawn): the “Percent Effect” value is given as -14.81%. To `Cc1cc(C2CCCN(C(=O)COc3ccc(F)cc3F)C2)n[nH]1` (stereo not drawn) belongs -1.844%; to `C=C(C)COCCNC(=O)Nc1cccc(Cn2nc(C)nc2C)c1`, -4.389%; to `CN(C)C(=O)N1CCC2(CC1)COCCN(c1ncccn1)C2`, 89.78%. As for `CCc1ncncc1C(=O)N1CCCN(Cc2ccc(C)cc2)CC1`, the “Percent Effect” value is recorded as -0.6521%.

As for `CC(C)Nc1cc(N2CCC(n3cc(CCO)nn3)CC2)ncn1`, the “Percent Effect” value came to 96.69%. For `COc1ccccc1C1CNCCN1C(C)=O` (stereo not drawn), the “Percent Effect” value is given as 170.5%.

As for `CC1CN(C(=O)c2sccc2Br)CCO1` (stereo not drawn), the “Percent Effect” value was 5.426%. The same measure for `CC(=O)N1CC(c2ncn(C(C)C)n2)c2cc(C(=O)NC3CC3)ccc21` (stereo not drawn): -21.86%; for `CS(=O)(=O)CCC(=O)Nc1ccsc1`: -22.38%. The same measure for `Cc1noc(C)c1CC(=O)N1CCC(c2ccn3nccc3n2)CC1`: 116.9%. To `CCN(CC)S(=O)(=O)N1CCCC1c1nnc2n1CCN(C)CC2` (stereo not drawn) belongs 109.2%; to `CCOCC1CN(C)Cc2cnn(CC3CCCC3)c21.O=C(O)C(F)(F)F.O=C(O)C(F)(F)F` (stereo not drawn), 4.173%.

With `Cn1nc2c(cc1=O)CN(Cc1nnc(-c3ccco3)o1)CC2`, the “Percent Effect” value is recorded as -2.817%. Take `Cc1nc(CNC(=O)Nc2ccc3c(ccn3CCN(C)C)c2)no1`: the “Percent Effect” value is -28.14%.

Consider `O=C(CCc1nccs1)N1CCN(c2ncccn2)CC1`, for which the “Percent Effect” value amounted to -7.196%. The same measure for `Cc1cc(N(C)CC2COc3ccccc3O2)nc(C)n1` (stereo not drawn): -50.37%. The same measure for `Cc1cc(C(=O)NCC2SCCc3ccccc32)no1` (stereo not drawn): 0.5755%. To `CCN(C1CCN(C(=O)c2cccc(Cl)c2)CC1)S(C)(=O)=O` belongs 6.766%; to `COCC(=O)Nc1cc(S(=O)(=O)C(F)(F)F)ccc1OC`, 4.656%. Consider `O=C(COC1CCCC1)NC(C(=O)Nc1cc[nH]n1)c1ccccc1` (stereo not drawn), for which the “Percent Effect” value is on record as -15.76%. Turning to `O=C(O)C(F)(F)F.O=C1CCCN1Cc1nnc2n1CCCN(Cc1ccco1)C2`, the “Percent Effect” value stood at 117.6%.

As to `O=C(c1cccnc1)N1C[C@@H]2OCC(=O)N(Cc3cccnc3)[C@@H]2C1`, the “Percent Effect” value was determined as -21.42%. Regarding `CN(C(=O)c1ccc(Cl)cn1)c1ccccc1S(C)(=O)=O`, the “Percent Effect” value was -14.63%. The same measure for `Cc1occc1-c1nc(NC2CCCC2)ncc1-c1ccccn1`: 77.82%.

As to `CC(NC(N)=O)C(=O)Nc1ccc(OCc2cccc(F)c2)c(F)c1` (stereo not drawn), the “Percent Effect” value is given as -7.991%.

`CS(=O)(=O)N1CC[C@H]2[C@H](C[C@@H](Cn3cncn3)N2CC2CC2)C1.O=C(O)C(F)(F)F`: the “Percent Effect” value turned out to be -10.6%. To `Cl.NC(=O)CCc1cccc(C2CCNCC2)n1` belongs 115.3%; to `c1cnnc(N2CCCC2CNCc2cnc(N3CCCC3)nc2)c1` (stereo not drawn), -1.846%; to `Cc1nnc([C@@]23CCO[C@@H]2CCN(Cc2cccc4ccccc24)C3)o1`, 98.73%. The same measure for `O=C(O)C(F)(F)F.O=S(=O)(C1CC1)N1CCc2onc(COc3ccccn3)c2C1`: -9.105%; for `Cc1ncsc1CN1C[C@@H]2CCCO[C@@H]2[C@H](N(C)C(C)C)C1.O=C(O)C(F)(F)F.O=C(O)C(F)(F)F`: -15.14%; for `CCCNC(=O)NC(=O)CNC(C)(C)c1ccc2c(c1)OCCO2`: 109.8%. Consider `O=C1[C@H]2CC[C@H](CN(c3ncnc4ccsc34)C2)N1CC1CC1`, for which the “Percent Effect” value is listed as 70.25%. The same measure for `Cc1nc(NCCc2ccc(Cl)cc2)cc(C(=O)N2CCOCC2)n1`: 8.895%; for `c1cnc(NCc2noc3c2CN(C2CCOCC2)CC3)nc1`: -17.2%. To `CC(C)c1n[nH]c(C2CN(C(=O)CCn3ccccc3=O)CCO2)n1` (stereo not drawn) belongs 2.958%. Regarding `COCCCN(C)Cc1nc2c(cnn2C)c(=O)[nH]1`, the “Percent Effect” value worked out at -7.298%. The same measure for `CN(Cc1cccc(OC(F)(F)F)c1)C(=O)Cc1ccon1`: -6.414%. On to `CN(C)c1cccc(C(=O)NCC(O)c2cccs2)c1` (stereo not drawn), for which the “Percent Effect” value was -6.039%. To `CC(=O)N1Cc2ccccc2C[C@H]1C(=O)N(C)Cc1ccccn1` belongs -7.664%. The same measure for `COc1ccc(CNC[C@H]2Cn3ccnc3CO2)cn1`: -7.877%; for `CN(Cc1n[nH]c2c1CCC2)C(=O)c1cc(-c2cccn2C)n[nH]1`: 101.4%. The same measure for `O=C(c1ccccn1)C1CCCN(c2nccc(CCC(F)(F)F)n2)C1` (stereo not drawn): 2e-14%; for `CCN(CC1CCOC1)C(=O)NCc1nnc2n1CCC2` (stereo not drawn): 118.1%; for `COc1cccc(CC(=O)N2CCC(Cc3nnc(SC)n3C)CC2)c1`: 13.49%. On to `CN(C)C(=O)c1ccc(OC2CCCC2)cc1`, for which the “Percent Effect” value came to 1.251%.

Turning to `CS(=O)(=O)N1CC[C@H](c2nc3ccc(C(F)(F)F)cc3[nH]2)C1`, the “Percent Effect” value is listed as 11.72%.

`OCC1CCCN1c1cc(NCc2ccc(Cl)s2)ncn1` (stereo not drawn): the “Percent Effect” value turned out to be 16.81%. The same measure for `COc1cc(N2CCC3(CCCN(Cc4ccccn4)C3)C2)ncn1.O=C(O)C(F)(F)F` (stereo not drawn): 109.9%; for `Cl.Cl.O=C(NCc1cncc2c1CCN(Cc1ccccc1)C2)C1CC1`: 12.37%; for `CSc1ccc(CNC2CCCc3c2cnn3C)cc1.Cl` (stereo not drawn): 78.82%. To `CSCc1cc(F)ccc1CNCc1ncc[nH]1` belongs 108.7%; to `CCN1CC(C(=O)N2CC(Oc3ccccc3Cl)C2)CCC1=O` (stereo not drawn), -27.16%; to `O=C1CCCN1Cc1nc(-c2ccsc2)no1`, -0.6709%. The same measure for `CSc1ccc2c(C)cc(N[C@@H](C)CO)nc2c1`: -9.02%; for `CCCc1nnsc1C(=O)NCC1CCN(S(C)(=O)=O)CC1`: -2.324%. Take `CC(C)c1nc(C2CCCN2CC(=O)Nc2ccc(Cl)cn2)no1` (stereo not drawn): the “Percent Effect” value is given as -4.076%. The same measure for `Cc1ccccc1CN1CCC(CNc2ncnc3c2CCNCC3)C1` (stereo not drawn): 119.4%; for `Cc1ccccc1CSc1ncc(Br)c(C(=O)O)n1`: 130.2%; for `Cc1nc(CN2CCCN(C(=O)c3cccn3C)CC2)cs1`: -4.038%. The same measure for `COCCc1noc(CN(C)C(=O)C2COc3ccccc3C2)n1` (stereo not drawn): -1.856%; for `CC(=O)N1N=C(c2ccccc2)OC1C(=O)NCCC1=CCCCC1` (stereo not drawn): -1.689%; for `O=C(c1ccc(-n2ccnc2)cc1)N1CCCC1`: 15.67%. Turning to `CCN1CC(C(=O)N2CCN(c3cnn(C)c(=O)c3)CC2)CCC1=O` (stereo not drawn), the “Percent Effect” value came out at 2.003%. The same measure for `CNC(=O)[C@@H](C1CCCCC1)N1CCC[C@H]1C(=O)N(C)CCN(C)C.Cl.Cl`: 6.649%; for `Cn1c(CS(=O)(=O)Cc2cccc(Cl)c2)cc(=O)n(C)c1=O`: 7.085%; for `CC(C)(CC(=O)N(CC(N)=O)C1CCCC1)c1ccccc1`: -10.15%. The same measure for `CC(C(=O)N1CCn2cncc2C1)N1C[C@@H](C)O[C@@H](C)C1` (stereo partly drawn): 4.778%; for `O=C(NCc1cc[nH]n1)N1CCCCC(N2CCCC2)C1` (stereo not drawn): 0.854%. The same measure for `Cn1ccnc1-c1cccc(NC(=O)NCCCN2CCOCC2)c1`: 9.655%.

As to `O=C([C@@H]1Cc2[nH]cnc2CN1Cc1cc2ccccc2o1)N1CCCC1`, the “Percent Effect” value was 9.512%. The same measure for `COc1ccc(CN(C)[C@@H]2CN(C(=O)c3ccnn3C)C[C@H]2O)cc1`: 97.48%; for `Cn1ncc2c(NCCOCc3ccccc3)nc(C3CCCC3)nc21`: 18.15%. To `O=C(CCOCC(F)(F)F)N1CCCC(n2ccnc2)C1` (stereo not drawn) belongs 105.8%; to `O=C(c1ccc2c(c1)COC2)N1CCCN(Cc2cscn2)CC1`, 97.01%. On to `COCCc1noc(Cn2ccc3ccccc3c2=O)n1`, for which the “Percent Effect” value came out at -26.03%. To `Cc1oncc1C(=O)N1CC[C@@H]2[C@@H]1CC(=O)N2Cc1cccnc1.O=C(O)C(F)(F)F` belongs 95.81%; to `CNC(=O)COc1nc(C(C)(C)C)no1`, -5.111%. The same measure for `CCn1ncc2c1C(COC)CN(Cc1ccco1)C2` (stereo not drawn): 102.5%; for `O=C(C1CCOCC1)N1C[C@@H]2CN(Cc3ccsc3)CCO[C@@H]2C1.O=C(O)C(F)(F)F`: 4.767%; for `CN(C)C(=O)N1C[C@@H]2CC[C@H](C1)N(Cc1ccc3nsnc3c1)C2`: -1.823%.

Regarding `Cn1nccc1-c1ncc2c(c1C(=O)O)CCN(Cc1ccccc1)C2.O=C(O)C(F)(F)F.O=C(O)C(F)(F)F.O=C(O)C(F)(F)F`, the “Percent Effect” value is reported as -10.76%.

Regarding `Cc1cnn(CCNC(C)c2nnc(-c3cccc(Cl)c3)o2)c1` (stereo not drawn), the “Percent Effect” value was -21.78%. To `CC(C)Cc1ncc2c(n1)CN(C(=O)c1ccc(CN3CCCC3)o1)C2` belongs 8.376%. To `Cc1ccc(N2CCCC(NCc3ccncc3)C2)nn1` (stereo not drawn) belongs 1.645%; to `Cc1ccccc1-n1cnnc1SCC1CCCCO1` (stereo not drawn), 0.1895%. Turning to `CC(C)NC(=O)N1CCC2(CC1)COc1ccccc1S(=O)(=O)N(C)C2`, the “Percent Effect” value was found to be 105.4%.

Turning to `CCc1noc(CN(C)C2CCN(c3sccc3C#N)C2=O)n1` (stereo not drawn), the “Percent Effect” value was 0.9243%. To `O=C(NS(=O)(=O)Cc1cc(-c2ccccc2)no1)C1CCOCC1` belongs -7.495%; to `CN(CC(O)CO)c1nc(-c2cccnc2)nc2c1CCNC2` (stereo not drawn), 5.807%; to `CC(=O)Nc1nc(CN2CCCC2c2cnn(C)c2)cs1` (stereo not drawn), -2.623%. In the case of `CC(C)(C)C(=O)Cn1nc(C2CC2)cc(C(F)(F)F)c1=O`, the “Percent Effect” value was 3.486%.

The values above are taken from ChEMBL document CHEMBL3988442, “University of Dundee, Small-Polar-MMV Screening Library” (2021).
